Reference: PubChem BioAssay AID488895 (Broad Institute, 2010)
Hit rate of the full screen: of about 340,000 compounds, about 120 (0.035%) were called active. Only a selection was taken, and actives are over-represented in it overall. A number with no mark means an inactive call.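 The calls were made as follows: active = mean replicate inhibition at least 50% and at least half of replicates individually reaching 50%; inconclusive = only one of the two criteria met; inactive = neither criterion met.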

Assay: blockers of twin-arginine translocation in E. coli – MC4100, TorA-mCherry reporter, fluorescence, single point, primary screen (AID 488895);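 also: exported cargo escapes ClpAP degradation while cytoplasmic cargo is degraded and loses fluorescence; 0% = median of neutral control wells and 100% = median of NaSCN control wells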
Settings: E. coli MC4100 TorA-mCherry Tat export, at 10 µM, hits give high values

Structure (SMILES) | inhibition
CC(C)c1ccc(NC(=O)C2CCCN(S(=O)(=O)c3cccnc3)C2)cc1 (stereo unspecified) | -2.58%
CC1(C)CC(=O)C(N=Nc2c(F)cccc2F)=C(O)C1 | -8.43%
CC(C)[C@H](NC(=O)N1CCn2c1nc1ccccc12)C(=O)NC1CC1 | 3.55%
CC1(C)CC(=O)C(CC(=O)N2CCC(Cc3ccccc3)CC2)C(=O)C1 | 3.6%
COCCCn1c(SCc2cccc(OC)c2)nc2cc(OC)c(OC)cc2c1=N | 8.62%
COCCCNC(=O)CCc1nc2cccnc2n1Cc1ccc(OC)cc1 | 5.25%
CCc1ccccc1N1C(=O)C2C3CC(=O)C(c4ccccc43)C2C1=O (stereo unspecified) | -1.63%
COc1ccc(C(=O)N/N=C(\C)CC(=O)Nc2ccc(Cl)cn2)cc1 | -26.7%
O=C(CCc1nnc2ccc(NCc3ccccc3Cl)nn12)NCC1CCN(C2CCCC2)C1 (stereo unspecified) | 1.11%
CN(C)[C@@H]1C(=O)C(C(N)=O)=C(O)[C@@]2(O)C(=O)C3=C(O)c4c(O)ccc(Cl)c4[C@@H](O)[C@H]3C[C@@H]12 | 151% (active)
O=C(NCCO)C(=O)NCC(c1ccc2c(c1)OCO2)N1CCN(c2ccc(F)cc2)CC1 (stereo unspecified) | 0.936%
CC(=O)Nc1ccc(OCCC[n+]2cccc(C(=O)[O-])c2)cc1 | 0.863%
Cn1ccc(=Nc2ccc(NC(=O)c3ccc(N=c4ccn(C)c5ccc([N+](=O)[O-])cc45)cc3)cc2)cc1 | 112% (active)
CC(OC(=O)c1ccc(-n2cnnn2)cc1)C(=O)NCc1ccccc1 (stereo unspecified) | -2.55%
COc1cccc(C(C(=O)NC2CCCC2)N(C(=O)c2ccco2)c2cccc(C(C)=O)c2)c1OC (stereo unspecified) | 7.67%
CN(CC1CCCO1)S(=O)(=O)c1ccc(C(=O)Nc2ccc([N+](=O)[O-])cc2)cc1 (stereo unspecified) | -6.82%
O=C1NCCn2nc3ccccc3c21 | -31.2%
COc1ccccc1C(=O)N/C(=C/c1ccc2c(c1)OCO2)C(=O)Nc1cccc(C(=O)O)c1 | 0.855%
COc1ccc(C2NCCCC2c2ccccc2)cc1 (stereo unspecified) | 0.669%
CNC(=O)c1nnc(Cc2ccc(Cl)cc2)o1 | -1.7%
COc1ccc(C(=O)O)cc1S(=O)(=O)NC1CCN(Cc2ccccc2)CC1 | -6.45%
O=C(O)c1ccccc1OCc1ccccc1Cl | -2.88%
COc1cc(C2CC(=O)Oc3cc(OC)c(OC)c(OC)c32)cc(OC)c1OC (stereo unspecified) | 0.529%
CCc1c(O)cc2n(c1=O)-c1ccccc1C2(C)C | -2.57%
CC1Cc2ccccc2N1C1=CC(=O)CC(C)(C)C1 (stereo unspecified) | -0.619%
Cc1cc(S(=O)(=O)NCc2ccccn2)c(Cl)cc1Cl | -16.8%
